# Reference: the supplement of paper PMC4466140
# B1: unnamed (peptide)
# chain: NPTKSPPPPPSPSTM
# Molecular target: AgAbp1
# Test: SPOT peptide array binding signal intensity (averaged, normalized) (arbitrary units (background-subtracted, floor 0; scale differs between SH3 domains)); higher = stronger binding of the SH3 domain to the peptide
# Summary of the method: (§1)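 SH3 domains from four yeast species were expressed as GST fusions in E. coli BL21(DE3) and purified on glutathione Sepharose. Each was incubated at 10 μg/ml overnight at 4°C in TBS-based blocking buffer on cellulose membranes bearing synthetic 15-mer peptides, in which serines replaced cysteines. Bound protein was detected with anti-GST antibody, an HRP anti-mouse secondary and luminol, then imaged and quantified with Genespotter. The binding signal is the normalized, background-subtracted spot intensity averaged over replicates, in arbitrary units that are not the same from one domain to another.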
row,Binder,SPOT peptide array binding signal intensity
1,B1,≤ 0

# Molecular target: AgBbc1
# Test: as above
# Summary of the method: as §1
row,Binder,SPOT peptide array binding signal intensity
1,B1,≤ 0

# Molecular target: AgBem1-D1
# Test: as above
# Summary of the method: as §1
row,Binder,SPOT peptide array binding signal intensity
1,B1,26

# Molecular target: AgBzz1-D1
# Test: as above
# Summary of the method: as §1
row,Binder,SPOT peptide array binding signal intensity
1,B1,126

# Molecular target: AgBzz1-D2
# Test: as above
# Summary of the method: as §1
row,Binder,SPOT peptide array binding signal intensity
1,B1,63.5

# Molecular target: AgCyk3
# Test: as above
# Summary of the method: as §1
row,Binder,SPOT peptide array binding signal intensity
1,B1,≤ 0

# Molecular target: AgFus1
# Test: as above
# Summary of the method: as §1
row,Binder,SPOT peptide array binding signal intensity
1,B1,≤ 0

# Molecular target: AgHof1
# Test: as above
# Summary of the method: as §1
row,Binder,SPOT peptide array binding signal intensity
1,B1,7

# Molecular target: AgHse1
# Test: as above
# Summary of the method: as §1
row,Binder,SPOT peptide array binding signal intensity
1,B1,16

# Molecular target: AgLsb1
# Test: as above
# Summary of the method: as §1
row,Binder,SPOT peptide array binding signal intensity
1,B1,1.25

# Molecular target: AgLsb4
# Test: as above
# Summary of the method: as §1
row,Binder,SPOT peptide array binding signal intensity
1,B1,≤ 0

# Molecular target: AgMyo5
# Test: as above
# Summary of the method: as §1
row,Binder,SPOT peptide array binding signal intensity
1,B1,232

# Molecular target: AgNbp2
# Test: as above
# Summary of the method: as §1
row,Binder,SPOT peptide array binding signal intensity
1,B1,≤ 0

# Molecular target: AgRvs167
# Test: as above
# Summary of the method: as §1
row,Binder,SPOT peptide array binding signal intensity
1,B1,≤ 0

# Molecular target: AgSho1
# Test: as above
# Summary of the method: as §1
row,Binder,SPOT peptide array binding signal intensity
1,B1,≤ 0

# Molecular target: AgSla1-D1-D2
# Test: as above
# Summary of the method: as §1
row,Binder,SPOT peptide array binding signal intensity
1,B1,≤ 0

# Molecular target: AgSla1-D3
# Test: as above
# Summary of the method: as §1
row,Binder,SPOT peptide array binding signal intensity
1,B1,128

# Molecular target: CaAbp1-D1
# Test: as above
# Summary of the method: as §1
row,Binder,SPOT peptide array binding signal intensity
1,B1,7

# Molecular target: CaAbp1-D2
# Test: as above
# Summary of the method: as §1
row,Binder,SPOT peptide array binding signal intensity
1,B1,≤ 0

# Molecular target: CaBbc1
# Test: as above
# Summary of the method: as §1
row,Binder,SPOT peptide array binding signal intensity
1,B1,≤ 0

# Molecular target: CaBem1-D1
# Test: as above
# Summary of the method: as §1
row,Binder,SPOT peptide array binding signal intensity
1,B1,5

# Molecular target: CaBzz1-D1
# Test: as above
# Summary of the method: as §1
row,Binder,SPOT peptide array binding signal intensity
1,B1,3240

# Molecular target: CaBzz1-D2
# Test: as above
# Summary of the method: as §1
row,Binder,SPOT peptide array binding signal intensity
1,B1,1620

# Molecular target: CaCyk3
# Test: as above
# Summary of the method: as §1
row,Binder,SPOT peptide array binding signal intensity
1,B1,7.5

# Molecular target: CaFus1
# Test: as above
# Summary of the method: as §1
row,Binder,SPOT peptide array binding signal intensity
1,B1,60

# Molecular target: CaHof1
# Test: as above
# Summary of the method: as §1
row,Binder,SPOT peptide array binding signal intensity
1,B1,≤ 0

# Molecular target: CaHse1
# Test: as above
# Summary of the method: as §1
row,Binder,SPOT peptide array binding signal intensity
1,B1,4

# Molecular target: CaLsb1
# Test: as above
# Summary of the method: as §1
row,Binder,SPOT peptide array binding signal intensity
1,B1,0.5

# Molecular target: CaLsb4
# Test: as above
# Summary of the method: as §1
row,Binder,SPOT peptide array binding signal intensity
1,B1,≤ 0

# Molecular target: CaMyo5
# Test: as above
# Summary of the method: as §1
row,Binder,SPOT peptide array binding signal intensity
1,B1,48

# Molecular target: CaNbp2
# Test: as above
# Summary of the method: as §1
row,Binder,SPOT peptide array binding signal intensity
1,B1,45

# Molecular target: CaRvs167
# Test: as above
# Summary of the method: as §1
row,Binder,SPOT peptide array binding signal intensity
1,B1,0.667

# Molecular target: CaRvs167-3
# Test: as above
# Summary of the method: as §1
row,Binder,SPOT peptide array binding signal intensity
1,B1,1

# Molecular target: CaSho1
# Test: as above
# Summary of the method: as §1
row,Binder,SPOT peptide array binding signal intensity
1,B1,10.5

# Molecular target: CaSla1-D1-D2
# Test: as above
# Summary of the method: as §1
row,Binder,SPOT peptide array binding signal intensity
1,B1,49

# Molecular target: CaSla1-D3
# Test: as above
# Summary of the method: as §1
row,Binder,SPOT peptide array binding signal intensity
1,B1,30

# Molecular target: ScAbp1
# Test: as above
# Summary of the method: as §1
row,Binder,SPOT peptide array binding signal intensity
1,B1,≤ 0

# Molecular target: ScBbc1
# Test: as above
# Summary of the method: as §1
row,Binder,SPOT peptide array binding signal intensity
1,B1,≤ 0

# Molecular target: ScBem1-D1
# Test: as above
# Summary of the method: as §1
row,Binder,SPOT peptide array binding signal intensity
1,B1,≤ 0

# Molecular target: ScBzz1-D1
# Test: as above
# Summary of the method: as §1
row,Binder,SPOT peptide array binding signal intensity
1,B1,274

# Molecular target: ScBzz1-D2
# Test: as above
# Summary of the method: as §1
row,Binder,SPOT peptide array binding signal intensity
1,B1,22

# Molecular target: ScCyk3
# Test: as above
# Summary of the method: as §1
row,Binder,SPOT peptide array binding signal intensity
1,B1,≤ 0

# Molecular target: ScFus1
# Test: as above
# Summary of the method: as §1
row,Binder,SPOT peptide array binding signal intensity
1,B1,≤ 0

# Molecular target: ScHof1
# Test: as above
# Summary of the method: as §1
row,Binder,SPOT peptide array binding signal intensity
1,B1,1

# Molecular target: ScHse1
# Test: as above
# Summary of the method: as §1
row,Binder,SPOT peptide array binding signal intensity
1,B1,21.5

# Molecular target: ScLsb1
# Test: as above
# Summary of the method: as §1
row,Binder,SPOT peptide array binding signal intensity
1,B1,≤ 0

# Molecular target: ScLsb2
# Test: as above
# Summary of the method: as §1
row,Binder,SPOT peptide array binding signal intensity
1,B1,≤ 0

# Molecular target: ScLsb3
# Test: as above
# Summary of the method: as §1
row,Binder,SPOT peptide array binding signal intensity
1,B1,≤ 0

# Molecular target: ScLsb4
# Test: as above
# Summary of the method: as §1
row,Binder,SPOT peptide array binding signal intensity
1,B1,≤ 0

# Molecular target: ScMyo3
# Test: as above
# Summary of the method: as §1
row,Binder,SPOT peptide array binding signal intensity
1,B1,771

# Molecular target: ScMyo5
# Test: as above
# Summary of the method: as §1
row,Binder,SPOT peptide array binding signal intensity
1,B1,343

# Molecular target: ScNbp2
# Test: as above
# Summary of the method: as §1
row,Binder,SPOT peptide array binding signal intensity
1,B1,47.5

# Molecular target: ScPex13
# Test: as above
# Summary of the method: as §1
row,Binder,SPOT peptide array binding signal intensity
1,B1,80

# Molecular target: ScRvs167
# Test: as above
# Summary of the method: as §1
row,Binder,SPOT peptide array binding signal intensity
1,B1,≤ 0

# Molecular target: ScSho1
# Test: as above
# Summary of the method: as §1
row,Binder,SPOT peptide array binding signal intensity
1,B1,18

# Molecular target: ScSla1-D1-D2
# Test: as above
# Summary of the method: as §1
row,Binder,SPOT peptide array binding signal intensity
1,B1,≤ 0

# Molecular target: ScSla1-D3
# Test: as above
# Summary of the method: as §1
row,Binder,SPOT peptide array binding signal intensity
1,B1,11.5

# Molecular target: SpAbp1-D1
# Test: as above
# Summary of the method: as §1
row,Binder,SPOT peptide array binding signal intensity
1,B1,≤ 0

# Molecular target: SpBbc1
# Test: as above
# Summary of the method: as §1
row,Binder,SPOT peptide array binding signal intensity
1,B1,≤ 0

# Molecular target: SpBzz1-D1
# Test: as above
# Summary of the method: as §1
row,Binder,SPOT peptide array binding signal intensity
1,B1,548

# Molecular target: SpBzz1-D2
# Test: as above
# Summary of the method: as §1
row,Binder,SPOT peptide array binding signal intensity
1,B1,7.25

# Molecular target: SpCyk3
# Test: as above
# Summary of the method: as §1
row,Binder,SPOT peptide array binding signal intensity
1,B1,4

# Molecular target: SpHof1
# Test: as above
# Summary of the method: as §1
row,Binder,SPOT peptide array binding signal intensity
1,B1,1.25

# Molecular target: SpHof1-2
# Test: as above
# Summary of the method: as §1
row,Binder,SPOT peptide array binding signal intensity
1,B1,4

# Molecular target: SpHof1-3
# Test: as above
# Summary of the method: as §1
row,Binder,SPOT peptide array binding signal intensity
1,B1,0.5

# Molecular target: SpHse1
# Test: as above
# Summary of the method: as §1
row,Binder,SPOT peptide array binding signal intensity
1,B1,94

# Molecular target: SpLsb1
# Test: as above
# Summary of the method: as §1
row,Binder,SPOT peptide array binding signal intensity
1,B1,1

# Molecular target: SpLsb4
# Test: as above
# Summary of the method: as §1
row,Binder,SPOT peptide array binding signal intensity
1,B1,≤ 0

# Molecular target: SpMyo1
# Test: as above
# Summary of the method: as §1
row,Binder,SPOT peptide array binding signal intensity
1,B1,468

# Molecular target: SpNbp2
# Test: as above
# Summary of the method: as §1
row,Binder,SPOT peptide array binding signal intensity
1,B1,≤ 0

# Molecular target: SpPex13
# Test: as above
# Summary of the method: as §1
row,Binder,SPOT peptide array binding signal intensity
1,B1,≤ 0

# Molecular target: SpRvs167
# Test: as above
# Summary of the method: as §1
row,Binder,SPOT peptide array binding signal intensity
1,B1,2

# Molecular target: SpSla1-D1-D2
# Test: as above
# Summary of the method: as §1
row,Binder,SPOT peptide array binding signal intensity
1,B1,≤ 0

# Molecular target: SpSla1-D3
# Test: as above
# Summary of the method: as §1
row,Binder,SPOT peptide array binding signal intensity
1,B1,≤ 0
